# Unmarked numbers belong to inactive results. Active and inactive are the calls of the source. Unless noted, no rule for the calls is given here.
# Assay: P. aeruginosa biofilm formation inhibitors, primary screen, strain PAO1, LB-PBS medium, absorbance 600 nm (AID 1176)
# Settings: P. aeruginosa PAO1 growth/biofilm, A600, 12 h; higher = more signal
# Also: test concentration not given here.
row,Structure (SMILES),z-score
1,CC(C)N1CC=CC23O[C@@H]4/C=C\CCCOC(=O)C4[C@H]2C(=O)N(C(C)CO)[C@@H]3C1=O (stereo partly specified),0.0126
2,O=C1C2C=CC(C(O)C3CCCCC3)N(Nc3ccccc3F)C2C(=O)N1c1ccccc1 (stereo unspecified),0.931
3,CC1CC/C=C\[C@H]2OC34C=CCN(C(C)C)C(=O)[C@H]3N(C(C)CO)C(=O)[C@@H]4C2C(=O)O1 (stereo partly specified),2.9
4,CC(C)(C)OC(=O)CC[C@@]1(C(N)=O)N=C(c2ccc(OCCCO)cc2)O[C@@H]1c1ccccc1CN=[N+]=[N-],0.122
5,O=C(NC1CC1)[C@@H]1c2ccccc2C(=O)N(C2CCCCC2)[C@H]1c1ccc(CO)cc1,0.292
6,COc1ccc(CCNC(=O)[C@@]2(c3ccc([N+](=O)[O-])cc3)CC(=O)N(C3CCCCC3)[C@@H]2c2ccc(CO)cc2I)cc1,0.14
7,C=C(COC)C(=O)CC[C@@H](OC(=O)c1ccccc1-c1ccccc1C(=O)O)c1ccccc1OCCO,2.1

# Assay: S. cerevisiae RM11-1a growth modifiers, primary screen, strain RM11-1a, OD600, basal, 24 h (AID 1177);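 also: cultures grown under basal conditions with no added stressor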
# Settings: OD600, 24 h, higher = more signal, called active from +8 up or from −8 down
row,Structure (SMILES),z-score
1,COCCOC(=O)N1C(=O)[C@@]2(c3cc(C#CCCO)ccc31)[C@H](C(=O)N1CCN(c3ncccn3)CC1)[C@H]1C(=O)O[C@H](c3ccccc3)[C@H](c3ccccc3)N1[C@@H]2c1ccc(OCCO)cc1,2.75
2,CC[C@@H](O[Si](C#C[Si](C(C)C)(C(C)C)C(C)C)(C(C)C)C(C)C)c1cn(Cc2cccc(Cl)c2)nn1,1.33
3,COCCOC(=O)N1C(=O)[C@@]2(c3cc(C#CCC(C(=O)OC)C(=O)OC)ccc31)[C@H](c1ccc(O)cc1)N1[C@H](c3ccccc3)[C@H](c3ccccc3)OC(=O)[C@H]1[C@@H]2C(=O)N1CCc2cc(OC)c(OC)cc2C1,0.494
4,Cc1ccc(S[C@]2(C(=O)NCCN3CCOCC3)CC(=O)N(C(C)C)[C@@H]2c2ccc(CO)cc2I)cc1,-2.93
5,CC(C)c1ccc(NN2C(C(O)c3ccccc3)C=CC3C(=O)N(c4ccccc4)C(=O)C32)cc1 (stereo unspecified),1.58
6,CC(C)C(=C=CC[C@H](O)c1cccc(OCCO)c1)C[C@H](O)c1ccccn1,-0.69
7,COCCOC(=O)N1C(=O)[C@@]2(c3cc(C#CCNC(N)=O)ccc31)[C@H](c1ccc(O)cc1)N1[C@H](c3ccccc3)[C@H](c3ccccc3)OC(=O)[C@H]1[C@@H]2C(=O)N1CCc2cc(OC)c(OC)cc2C1,2.24
8,[N-]=[N+]=NCc1ccccc1[C@H]1OC(c2ccc(OCCCO)cc2)=N[C@@]1(Cc1ccccc1N=[N+]=[N-])C(=O)N1CCOCC1,1.43
9,C=C(CCCC)/C(=C/C[C@@H](OC(C)=O)c1cccc(OCCO)c1)c1cc(C(=O)OC)ccc1OC,0.523
10,C=CCNC(=O)[C@H]1[C@@H]2C(=O)O[C@@H](c3ccccc3)[C@@H](c3ccccc3)N2[C@@H](c2ccc(OCCO)cc2)[C@]12C(=O)N(C(=O)OCCOC)c1ccc(C#CCC(C(=O)OC)C(=O)OC)cc12,2.76
11,C=CCOC(=O)[C@@H]1[C@H]2C(=O)O[C@H](c3ccccc3)[C@H](c3ccccc3)N2[C@H](c2ccc(OCCOC(=O)[C@@H]3C[C@@H]4C(=O)N[C@@H](CC(C)C)C(=O)N4[C@@H]3c3ccc(O)cc3)cc2)[C@@]12C(=O)Nc1ccc(I)cc12,1.75
12,COC(=O)[C@@]1(Cc2ccc(F)cc2)[C@H]2c3cc(C(=O)N4CCCC4)n(C[C@H](O)CO)c3C[C@H]2CN1C(=O)c1ccccc1,-0.108
13,COc1cc2c(cc1O)C(C)N(Cc1sc3ccccc3c1Cl)CC2 (stereo unspecified),-0.123
14,Cc1ccc(S(=O)(=O)N2[C@@H](c3ccccc3)C(C(=O)O)=CC[C@H]2c2ccc(F)cc2)cc1,-0.069
15,C=C(C(=O)CC[C@@H](OC(=O)c1ccccc1-c1ccccc1C(=O)O)c1ccc(OCCO)cc1)C(C)C,-0.718
16,C=CC[C@H](OC(=O)Nc1ccc(SC)cc1)c1ccc(O)c(F)c1,-11 (active)
17,O=C1c2ccccc2[C@@]2(Cc3ccccc3N(CC(F)(F)F)C2=O)[C@H](c2ccc(CO)cc2)N1Cc1ccccc1,-0.224
18,C#CCN(C(=O)OC(C)(C)C)[C@H](CO)c1ccccc1,-0.184
19,COC(=O)[C@@]1(Cc2ccc(F)cc2)[C@H]2c3cc(C(=O)N4CCCC4)n(CCc4c[nH]c5cc(F)ccc45)c3C[C@H]2CN1C(=O)c1ccccc1,0.335

# From PubChem BioAssay
